Compound activity deposited in PubChem BioAssay by National Center for Advancing Translational Sciences (NCATS).
Most compounds without a hit are left out; they make up all but 11% or so of the library.
ALDH1A1 inh = ALDH1A1 (human) enzyme inhibition; P00352; Potency, µM (series often up to 75.3 µM), most hits filed as inhibitors; Purified ALDH1A1, NADH fluorescence, propionaldehyde substrate; actives 7.3% (n = 220,000); AID 1030
Target sequence (P00352 whole entry, looked up): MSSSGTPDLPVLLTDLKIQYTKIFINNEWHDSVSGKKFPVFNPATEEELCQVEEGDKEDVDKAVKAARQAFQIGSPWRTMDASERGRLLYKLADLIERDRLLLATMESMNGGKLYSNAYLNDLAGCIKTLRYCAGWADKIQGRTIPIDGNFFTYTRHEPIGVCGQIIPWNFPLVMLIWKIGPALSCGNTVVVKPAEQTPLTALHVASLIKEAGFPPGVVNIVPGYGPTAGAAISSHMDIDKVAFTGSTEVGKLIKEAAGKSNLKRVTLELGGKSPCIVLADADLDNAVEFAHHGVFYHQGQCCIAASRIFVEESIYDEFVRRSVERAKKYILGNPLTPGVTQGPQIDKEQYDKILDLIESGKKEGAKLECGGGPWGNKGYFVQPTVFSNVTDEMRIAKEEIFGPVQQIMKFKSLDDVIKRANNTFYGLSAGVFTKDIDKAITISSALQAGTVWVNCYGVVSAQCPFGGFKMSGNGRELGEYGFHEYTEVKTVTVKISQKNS
PNC inhibitor = inhibitors of perinucleolar compartment assembly | PC3M PTB-GFP, PNC prevalence imaging, 16 h; active compounds read low | actives 3.1% (n = 140,000) | activity change (PNC), negative = inhibition, % at 10 µM;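 active = readout at or below -70, meaning at least 70% loss of cells showing the perinucleolar compartment, a nuclear body marking cancer cells; inconclusive = readout between -30 and a set limit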
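PC3M cells stably expressing PTB-GFP, 750–1000 cells/well, treated 16 h at 37 °C with compound (23 nl of library stock), in duplicate. After paraformaldehyde fixation and Hoechst stain, imaged at 20x; PNC prevalence scored by image analysis.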
IMPase inh = cell-permeable inhibitors of inositol monophosphatase (IMPase); P97697; CHO-M1 cells, IP1 accumulation, HTRF TR-FRET ratio; inhibition (IP1 accumulation), % at 46.1 µM; 120,000 tested, under 10 active; active = well fitted curve in the direction sought with a large enough effect in the signal ratio, not every such curve was filed as active; inconclusive = small, poorly fitted or top-dose-only effect, or a change in a side signal; inactive = no such curve, though single readings can be large or run the other way; the % refers to the signal ratio;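 note: cells stimulated with carbachol in lithium chloride buffer; higher means more IMPase inhibition seen as more IP1 and lower FRET ratio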
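CHO-M1, 2000 cells/well, cultured 16–30 h; cpd up to 46 uM; carbachol (50 uM solution, stimulation buffer w/ 50 mM LiCl, pH 7.4), 30 min 37C; IP-One TR-FRET, 10 min RT; Ex 320/Em 665, 620; Hill-fit AC50.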
IMPase Li cell = cell-permeable IMPase inhibitors with lithium potentiation | Potency, µM (highest dose often 59.4 µM), most hits filed as inhibitors | actives 0.35% (n = 210,000) | AID 1457 | CHO-M1 cells, IP1 TR-FRET (IP-One), carbachol + lithium; active = well fitted curve in the direction sought with a large enough effect; inconclusive = small, poorly fitted or top-dose-only effect, or another doubt; inactive = no such curve, though single readings can be large; an effect the other way counts as inactive or inconclusive;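 note: IP1 builds up when IMPase is blocked and the TR-FRET signal falls; nearly all actives have a fitted effect of over 50% in size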
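Readout is a homogeneous TR-FRET IP1 immunoassay (Ex 320, Em 665 and 620), where raised cytosolic IP1 lowers signal. Cells were CHO-M1 treated 30 min at 37C with test compounds plus a little lithium; AC50 values came from Hill-equation fitting.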
12-hLO inh = blocks human 12-lipoxygenase activity; P18054; purified 12-hLO, xylenol orange hydroperoxide absorbance; Potency, µM (doses to about 57.1 µM), usual class: inhibitors; actives 0.12% (n = 150,000); active = well fitted curve in the direction sought with a large enough effect; inconclusive = small, poorly fitted or top-dose-only effect, or another doubt; inactive = no such curve, though single readings can be large; an effect the other way counts as inactive or inconclusive; note: nearly all actives have a fitted effect of over 55% in size
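Lipoxygenase turnover measured by absorbance at 573 and 405 nm after Fe-XO development. Human 12hLO 150 nM, arachidonate 40 uM, pH 7.0 Hepes buffer with detergent; 15 min compound preincubation, 30 min reaction.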
HPGD inh = HPGD (human) dehydrogenase inhibition. P15428. purified HPGD, NADH fluorescence kinetic, PGE2 substrate. Potency, µM, usual class: inhibitors. actives 4.3% (n = 150,000). AID 894
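NADH formation kinetics: reaction with 30 uM PGE2 and 1 mM NAD+ (final), 20 nM enzyme, Tris-HCl pH 8 with Tween 20, after 15 min compound preincubation at room temperature. Fluorescence change, last versus first of five reads.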
Of the large screens only hits and unclear results are named; the others gave an inactive call. Unless noted, calls come from the whole dose curve; as a rule, active = well fitted inhibition curve with a large enough effect (not every such curve was filed as active); inconclusive = small, poorly fitted or top-dose-only effect, or another doubt; inactive = no such curve, though single readings can be large or run the other way.

Cc1ccc2nc(/C(C#N)=C/c3ccc(-c4ccc(F)cc4F)o3)[nH]c2c1	none (no result: ALDH1A1 inh, PNC inhibitor, IMPase Li cell, 12-hLO inh, HPGD inh)
CCCCCn1c(SCCc2ccccc2)nc2c1c(=O)[nH]c(=O)n2C	ALDH1A1 inh inconclusive
O=C(NCCCc1ccccc1)c1ccccc1O	ALDH1A1 inh inconclusive, HPGD inh inconclusive
Cc1ccc(S(=O)(=O)C2CS(=O)(=O)CC2O)cc1 (configuration not stated)	PNC inhibitor inconclusive
Cc1ccc(C(=O)NC(C#N)=C(Cl)Cl)cc1	ALDH1A1 inh inconclusive (no result: PNC inhibitor, IMPase inh, 12-hLO inh, HPGD inh)
O=C(OCCCCN1C(=O)c2ccccc2C1=O)c1n[nH]c2ccccc12	PNC inhibitor inconclusive, HPGD inh 31.6µM
C=C(C)C1COc2cc3oc(=O)ccc3cc2O1 (configuration not stated)	ALDH1A1 inh inconclusive, HPGD inh inconclusive (no result: PNC inhibitor, IMPase inh)
CC(C)CCCNc1nc(N2CCOCC2)nc(N2CCOCC2)n1	none
CC(=O)N1c2c(cc(Br)cc2S(=O)(=O)N2CCN(C(=O)c3ccco3)CC2)CC1C (configuration not stated)	PNC inhibitor -100, HPGD inh 14µM
C=CCOC(=O)c1[nH]c2c(c1C)C(=O)CC(c1cc(OC)c(OC)c(OC)c1)C2 (configuration not stated)	ALDH1A1 inh inconclusive
CN(CCO)c1ccc([N+](=O)[O-])cc1C(=O)O	ALDH1A1 inh 22µM
Cc1ccc(C)c(NC(=S)NNC(=O)c2csc3c2CCCC3)c1	ALDH1A1 inh 8.9µM, 12-hLO inh inconclusive
COc1cccc([C@@H]2Oc3ccc(Br)cc3C(=O)[C@H]2OC(=O)NCc2ccco2)c1	none (no result: PNC inhibitor, IMPase inh, 12-hLO inh)
CCOC(=O)c1nc(C)sc1-c1ccnn1S(=O)(=O)c1ccc(Cl)cc1Cl	none (no result: PNC inhibitor, IMPase inh, IMPase Li cell, 12-hLO inh, HPGD inh)
O=C1OC(N2CCN(C/C=C/c3ccccc3)CC2)c2ccccc21 (configuration not stated)	PNC inhibitor -86, IMPase inh inconclusive
O=C(O)/C(=C\c1ccc(-c2ccc(F)cc2)o1)c1ccccc1	ALDH1A1 inh inconclusive (no result: PNC inhibitor, IMPase inh, 12-hLO inh, HPGD inh)
CC1(C)NC(=O)N(CC(O)COC2CCCCC2)C1=O (configuration not stated)	none
O=c1c(CCc2ccccc2)nc2cnc(N3CCOCC3)nc2n1CCc1ccccc1	ALDH1A1 inh inconclusive (no result: PNC inhibitor, IMPase inh, 12-hLO inh, HPGD inh)
COc1ccc(-c2cc(C(F)(F)F)n3nc(C(=O)Nc4sc5c(c4C(=O)OC(C)C)CCC(C)C5)cc3n2)cc1 (configuration not stated)	none (no result: ALDH1A1 inh, PNC inhibitor, IMPase Li cell, 12-hLO inh, HPGD inh)
COc1ccc(-c2nc(-c3ccccc3)oc2Nc2ccccc2C)cc1	none (no result: PNC inhibitor, IMPase inh)
Cc1nn(-c2ccccc2)c(N)c1Sc1ccc([N+](=O)[O-])cc1	ALDH1A1 inh 1.4µM, PNC inhibitor inconclusive, HPGD inh 20µM
CCOC(=O)c1[nH]c2c(c1-c1ccc(OC)cc1)C(=O)CC(c1ccc(OC)c(OC)c1)C2 (configuration not stated)	ALDH1A1 inh 28µM (no result: IMPase inh)
O=C(CN1CCN(Cc2ccccc2)CC1)Nc1ccccc1-c1ccccc1	ALDH1A1 inh 11µM (no result: PNC inhibitor, IMPase inh, 12-hLO inh, HPGD inh)
CC(C)CCn1nnnc1CN1CCN(C(c2ccccc2)c2ccccc2)CC1	ALDH1A1 inh 14.1µM (no result: PNC inhibitor, IMPase inh, 12-hLO inh, HPGD inh)
Cc1ccc(C(c2nnnn2Cc2ccccc2)N2CCN(Cc3ccccc3)CC2)cc1 (configuration not stated)	ALDH1A1 inh 22.4µM, PNC inhibitor inconclusive
C/C(CCC(=O)O)=N/Nc1ccc([N+](=O)[O-])cc1[N+](=O)[O-]	PNC inhibitor -86.9 (no result: IMPase inh)
CC(C)(C)C(=O)NC(NC(=S)Nc1sc2c(c1C#N)CCCC2)C(Cl)(Cl)Cl (configuration not stated)	ALDH1A1 inh 6.3µM, IMPase inh inconclusive, 12-hLO inh inconclusive, HPGD inh inconclusive
COc1ccc2c(c1)Cc1cc(N=[N+]([O-])c3ccc4c(c3)Cc3cc(OC)ccc3-4)ccc1-2	ALDH1A1 inh inconclusive (no result: PNC inhibitor, IMPase inh)
Fc1ccc(C(c2nnnn2C2CCCC2)N2CCN(Cc3ccccc3)CC2)cc1 (configuration not stated)	ALDH1A1 inh inconclusive (no result: IMPase Li cell, HPGD inh)
N#Cc1c(NC(=O)c2cnn3cccnc23)sc2c1CCCC2	ALDH1A1 inh 13µM (no result: PNC inhibitor, IMPase inh, 12-hLO inh, HPGD inh)
Cc1ccccc1C(=O)NNC(=S)NC(=O)c1cccnc1	ALDH1A1 inh 25µM (no result: IMPase inh)
COc1ccccc1/C=C/CN1CCN(c2ccccc2)CC1	PNC inhibitor -111
CCn1c(-c2ccc(-c3ccccc3)cc2)c[nH]c1=S	ALDH1A1 inh inconclusive, HPGD inh inconclusive
NC1(C(=O)O)CC(C(=O)O)C1 (configuration not stated)	none (no result: PNC inhibitor)
CN(Cc1ccco1)c1ccnc(-c2ccoc2)n1	ALDH1A1 inh inconclusive (no result: PNC inhibitor, IMPase inh)
O=C(c1cc(-c2cccs2)on1)N1CCc2ccccc2C1	HPGD inh 13µM
Cc1ccc(S(=O)(=O)N2CCN(S(=O)(=O)N3CCOCC3)CC2)c(C)c1	ALDH1A1 inh 12.6µM
COc1ccc(-c2cn(-c3ccc(OC)cc3)c3[n+]2-c2ccccc2CC3)cc1	ALDH1A1 inh inconclusive, PNC inhibitor -96.2
Cc1nc(NC(=S)Nc2ccccc2)sc1C	ALDH1A1 inh 22µM (no result: PNC inhibitor, IMPase inh, 12-hLO inh, HPGD inh)
COc1ccc(NC(=S)NC(=O)c2ccc(Br)o2)cc1	ALDH1A1 inh 11.2µM (no result: PNC inhibitor, IMPase inh, 12-hLO inh, HPGD inh)
